Laboratory results reported in PubChem BioAssay (NCATS).
Several values for one entry are separate records, joined by “and”; a condition that tells them apart may be missing. Equal entries are not always repeated. Results filed as inconclusive are left out. Activity calls are given as the source filed them. Calls follow the shape of the dose curve; as a rule, active = well fitted curve in the direction sought with a large enough effect; inconclusive = small, poorly fitted or top-dose-only effect, or another doubt; inactive = no such curve, though single readings can be large; an effect the other way counts as inactive or inconclusive.

Assays:
[1] = MultiTox-Fluor Cytotoxicity Assay - LYMP1-001 - Dead Cells (AID 946)
How it was run: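 Cytotoxicity as increased dead-cell protease fluorescence (bis-AAF-R110, 485/520 nm), read 60 min after MultiTox-Fluor reagent. Human lymphoblastoid line exposed 16 h; Hill-fitted AC50, with DMSO as 0% and 15 uM tetraoctylammonium bromide as 100%.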

[2] = MultiTox-Fluor Cytotoxicity Assay - LYMP1-001 - Live Cells (AID 947);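 also: 0% = DMSO only and full inhibition = tetraoctylammonium bromide control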
[3] = Cell Viability - LYMP1-002 - Assay at 16 hr (AID 948);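 also: 0% = DMSO alone and full effect = 92 µM tetraoctylammonium bromide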
How it was run: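 LYMP1-002 human lymphoblastoid cells, 2500/well, were treated with compounds for 16 hr at 37 C in complete medium. Viability was read as intracellular ATP by CellTiter-Glo luminescence, and AC50 was derived from a Hill fit to concentration-response data.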

[4] = MultiTox-Fluor Cytotoxicity Assay - LYMP1-002 - Live Cells (AID 955);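 also: cells exposed to compound for 16 hours; % is scaled to controls: 0 for no effect and ±100 for the full control effect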
How it was run: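 Cells were seeded at 2500 per well and incubated 5 hr. Compounds were then added for 16 hr at 37 C, followed by MultiTox-Fluor reagent for 60 min at room temperature and fluorescence reading of viable-cell protease signal.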

[5] = MultiTox-Fluor Cytotoxicity Assay - LYMP1-003 - Live Cells (AID 962);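 also: cells exposed to compound for 16 hours at 37 °C; 0% = DMSO only and full loss = 92 µM tetraoctylammonium bromide; cytotoxic hits lower the live-cell protease signal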
How it was run: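 Acute cytotoxicity is scored as a drop in live-cell protease activity in human lymphoblastoid LYMP1-003 cells after 16 hr compound exposure at 37 C. AC50 values come from Hill-equation modelling of concentration-response data.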

[6] = Cell Viability - LYMP1-003 - Assay at 24 hr (AID 963);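 also: plate controls were DMSO only for no effect and tetraoctylammonium bromide positive control for full effect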
How it was run: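 Cytotoxicity is scored as a concentration-dependent fall in ATP-linked luciferase signal in human lymphoblastoid LYMP1-003 cells treated 24 hr at 37 C in complete culture medium.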

[7] = Cell Viability - LYMP2-003 (AID 965);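 also: cells exposed to compounds for 24 h before reading; 0% = DMSO only and full effect = 92 µM tetraoctylammonium bromide; nearly all actives have a fitted effect of over 50% in size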
How it was run: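 Human lymphoblastoid LYMP2-003 cells, 2500/well, exposed to compounds for 24 h at 37 C in complete medium. Viability read as intracellular ATP by CellTiter-Glo luminescence; AC50 from Hill-equation fits of qHTS concentration-response data.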

[8] = Cell Viability - LYMP2-005 (AID 967);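 also: series mostly up to about 92 µM; plate controls were DMSO only for no effect and 92 µM tetraoctylammonium bromide control for full effect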
How it was run: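 Human lymphoblastoid LYMP2-005 cells, 2,500 per well in complete medium, rested 5 h at 37C then compound-treated 24 h at 37C. Intracellular ATP read by CellTiter-Glo luminescence after 30 min at room temperature; AC50 from Hill-equation fits of concentration-response data.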

[9] = Cell Viability - LYMP2-009 (AID 968);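 also: series mostly up to about 92 µM; 0% = DMSO alone and the full-kill end = tetraoctylammonium bromide at 92 µM; nearly all actives have a fitted effect of over 55% in size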
[10] = Cell Viability - LYMP2-011 (AID 969);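 also: 0% = DMSO only and full inhibition = 92 µM tetraoctylammonium bromide; nearly all actives have a fitted effect of over 60% in size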
How it was run: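 In this qHTS cytotoxicity format, compounds are tested across concentrations on human lymphoblastoid cells in complete medium for 24 hours at 37 C. Viability is taken as cellular ATP measured by luciferase luminescence.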

[11] = Cell Viability - LYMP2-013 (AID 970);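 also: series mostly up to about 92 µM; 0% = DMSO only and full inhibition = tetraoctylammonium bromide control; nearly all actives have a fitted effect of over 55% in size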
How it was run: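 Cytotoxicity is scored as a concentration-dependent drop in intracellular ATP in human lymphoblastoid cells after 24 hr compound exposure at 37 C. ATP is quantified by luciferase luminescence, and AC50 values come from Hill-equation modeling.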

[12] = Cell Viability - LYMP2-015 (AID 971);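 also: 0% = DMSO only and full effect = 92 µM tetraoctylammonium bromide; nearly all actives have a fitted effect of over 55% in size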
How it was run: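 Cells are seeded at 2500 per well and incubated 5 hr at 37 C. Compounds are added across a concentration series for 24 hr at 37 C. CellTiter-Glo is added, and luminescence is read after 30 min at room temperature.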

[13] = Cell Viability - LYMP2-017 (AID 972); also: series mostly up to about 92 µM; % is scaled to controls: 0 for no effect and ±100 for the full control effect; nearly all actives have a fitted effect of over 55% in size
How it was run: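 Cytotoxicity is scored as a concentration-dependent drop in cellular ATP in a human lymphoblastoid line after 24 hr treatment at 37 C. Values are AC50s from Hill-equation modelling.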

[14] = Cell Viability - LYMP2-019 (AID 973)
How it was run: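 Cytotoxicity is scored as a concentration-dependent drop in cellular ATP after cells (2500/well) receive compound for 24 hr at 37 C. Tetraoctylammonium bromide serves as positive control.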

[15] = Cell Viability - LYMP2-021 (AID 974)
How it was run: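 Loss of cellular ATP, measured with a luciferase-based CellTiter-Glo readout, serves as the toxicity signal in human lymphoblastoid cells treated for 24 hours at 37 C. Potency is reported as AC50 from a standard Hill model.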

[16] = Cell Viability - LYMP2-023 (AID 975)
How it was run: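 Steps: seed 2500 human lymphoblastoid cells per well, incubate 5 hr at 37 C, add compound for 24 hr at 37 C, add CellTiter-Glo, hold 30 min at room temperature, read luminescence. AC50 derived by Hill modelling.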

[17] = Cell Viability - LYMP2-025 (AID 976);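 also: series mostly up to about 92 µM; plate controls were DMSO only for no effect and tetraoctylammonium bromide control for full effect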
How it was run: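 Acute cytotoxicity is scored as a concentration-dependent fall in intracellular ATP, measured by luciferase luminescence, in human lymphoblastoid LYMP2-025 cells exposed to compound for 24 hours at 37 C. AC50 values come from standard Hill fits.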

[18] = Cell Viability - LYMP2-006 (AID 978); also: series mostly up to about 92 µM; % is scaled to controls: 0 for no effect and ±100 for the full control effect; nearly all actives have a fitted effect of over 60% in size
How it was run: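 Human lymphoblastoid cells (LYMP2-006), 2500/well in complete medium, were treated with compound for 24 hr at 37 C. Cellular ATP was read by CellTiter-Glo luminescence after 30 min, and AC50 values came from Hill-equation fits of concentration-response data.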

[19] = qHTS assay for cell viability of HEK293 cells (AID 743288); settings: ATP luminescence (CellTiter-Glo), 18 h; max response: stronger effect = lower value; also: % is scaled to controls: 0 for no effect and ±100 for the full control effect; nearly all actives have a fitted effect of over 50% in size
How it was run: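 Steps: plate 2,000 parental HEK293 cells per well; incubate ≥5 h, 37 C; add compounds in DMSO; incubate 18 h, 37 C; add CellTiter-Glo; wait 30 min at room temperature; read luminescence.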

[20] = qHTS assay for cell viability of the p53RE-bla HCT-116 cell line (AID 743292)
How it was run: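 Readout: CellTiter-Glo luminescence after 30 min RT. Treatment: compounds in DMSO, 16 h, 37 C. Cells: CellSensor p53RE-bla HCT-116, 4,000/well, preincubated 5 h.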

CC(C)COC(=O)c1ccccc1C(=O)OCC(C)C
inactive: Potency [1] | outcome [2] | outcome [3] | outcome [4] | outcome [5] | outcome [6] | outcome [7] | outcome [8] | outcome [9] | outcome [10] | outcome [11] | outcome [12] | outcome [13] | outcome [14] | outcome [15] | outcome [16] | outcome [17] | outcome [18] | max response [19] 0.653% | outcome [20]

CCOC(=O)c1ccccc1N
inactive: Potency [1] | outcome [2] | outcome [3] | outcome [4] | outcome [5] | outcome [6] | outcome [7] | outcome [8] | outcome [9] | outcome [10] | outcome [11] | outcome [12] | outcome [13] | outcome [14] | outcome [15] | outcome [16] | outcome [17] | outcome [18] | max response [19] -8.89% | outcome [20]

Oc1ccccc1Cl
inactive: Potency [1] | outcome [2] | outcome [3] | outcome [4] | outcome [5] | outcome [6] | outcome [7] | outcome [8] | outcome [9] | outcome [10] | outcome [11] | outcome [12] | outcome [13] | outcome [14] | outcome [15] | outcome [16] | outcome [17] | outcome [18] | max response [19] -13.2% | outcome [20]

COC1=CC(=O)OC(CCc2ccc3c(c2)OCO3)C1 (stereo not given)
inactive: Potency [1] | outcome [2] | outcome [3] | outcome [4] | outcome [5] | outcome [6] | outcome [7] | outcome [8] | outcome [9] | outcome [10] | outcome [11] | outcome [12] | outcome [13] | outcome [14] | outcome [15] | outcome [16] | outcome [17] | outcome [18] | max response [19] -5.17% | outcome [20]

c1ccc(Nc2ccc3ccccc3c2)cc1
inactive: Potency [1] | outcome [2] | outcome [3] | outcome [4] | outcome [5] | outcome [6] | outcome [7] | outcome [8] | outcome [9] | outcome [10] | outcome [11] | outcome [12] | outcome [13] | outcome [14] | outcome [15] | outcome [16] | outcome [17] | outcome [18] | max response [19] -12% and -13.2% | outcome [20]

CC(=O)/C=C/c1ccccc1
inactive: Potency [1] | outcome [2] | outcome [3] | outcome [4] | outcome [5] | outcome [6] | outcome [7] | outcome [8] | outcome [9] | outcome [10] | outcome [11] | outcome [12] | outcome [13] | outcome [14] | outcome [15] | outcome [16] | outcome [17] | outcome [18] | max response [19] -4.92% | outcome [20]

c1ccc2c(c1)-c1cccc3cccc-2c13
inactive: Potency [1] | outcome [2] | outcome [3] | outcome [4] | outcome [5] | outcome [6] | outcome [7] | outcome [8] | outcome [9] | outcome [10] | outcome [11] | outcome [12] | outcome [13] | outcome [14] | outcome [15] | outcome [16] | outcome [17] | outcome [18] | max response [19] -24.1% and 3.9% | outcome [20]
